# Screening data deposited in PubChem BioAssay by National Center for Advancing Translational Sciences (NCATS).
# Giardia FBPA inh: blocks Giardia fructose-bisphosphate aldolase activity; purified Giardia FBPA; 290,000 compounds, 0.71% hits; AID 2451; Potency, µM (highest dose often 59.6 µM), inactives show top-dose activity, negative = inhibition, most hits filed as inhibitors; also: potency is read from the fitted curve at half-maximal effect; % is scaled to controls: 0 for no effect and ±100 for the full control effect; nearly all actives have a fitted effect of over 55% in size
# Target sequence (A8B2U2 whole entry, looked up): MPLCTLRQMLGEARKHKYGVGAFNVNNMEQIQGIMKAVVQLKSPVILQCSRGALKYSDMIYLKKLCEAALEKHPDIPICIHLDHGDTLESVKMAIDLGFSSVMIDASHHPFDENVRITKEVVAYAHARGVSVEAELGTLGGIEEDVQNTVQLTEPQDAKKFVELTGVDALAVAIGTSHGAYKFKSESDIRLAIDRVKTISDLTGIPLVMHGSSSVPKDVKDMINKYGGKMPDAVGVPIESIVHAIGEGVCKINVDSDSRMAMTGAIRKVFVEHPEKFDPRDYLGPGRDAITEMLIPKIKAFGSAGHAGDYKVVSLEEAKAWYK
#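 40 nM FBPA preincubated 10 min at RT with compound (up to 57.5 uM final), then substrate plus GAPDH/TPI/NAD/arsenate coupling and diaphorase/resazurin added. Fluorescence read after 20 min at RT, 525/598 nm.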
# Pf growth 48h: inhibits P. falciparum growth in the first generation, 48 h; AID 504832; Potency, µM (series often up to 28.7 µM), for the others: at the highest dose activity change, negative = inhibition, hits mostly inhibitors; 310,000 compounds, 5.9% hits; P. falciparum luciferase growth in erythrocytes, 48 h; also: potency is read from the fitted curve at half-maximal effect; % is scaled to controls: 0 for no effect and ±100 for the full control effect
#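 Parasite viability was followed by luminescence of a genomically integrated firefly luciferase. Cultures held 0.1% parasitemia at 2% hematocrit (final), incubated under 5% CO2 at 37 C.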
# Pf growth 96h: P. falciparum growth inhibition at 96 hour, primary screen for plastid delayed-death inhibitors. Potency, µM (doses to about 28.7 µM), without a hit: at the top dose activity change, negative = inhibition, most hits filed as inhibitors. P. falciparum luciferase reporter growth, 96 h. 320,000 compounds, 6.9% hits; also: potency is read from the fitted curve at half-maximal effect; % is scaled to controls: 0 for no effect and ±100 for the full control effect
#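 Two-generation exposure (96 h) targets delayed-death phenotype. Reporter parasites carrying integrated firefly luciferase, in red cells at 2% hematocrit and 0.05% parasitemia final, kept at 37 C, 5% CO2; luminescence loss indicates inhibition.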
# Cycloheximide cs: counter-screen for Shiga toxin inhibitors: cycloheximide protein synthesis inhibition | cell reporter, cycloheximide protein synthesis inhibition counterscreen | max response, % | 300,000 compounds, 12% hits; in the data active = max response mostly above about 13%, no sharp cut-off; inactive = mostly below about 14%; also: read at 38.3 µM for the half of the compounds with a filed dose; 0% is about no effect
# Shiga inhibitor: inhibitors of Shiga toxin in Vero cells. Vero cells, Shiga toxin protein synthesis inhibition reporter. inhibition, % at 38.7 µM. 290,000 compounds, 9.2% hits. AID 2315; in the data active = inhibition mostly above about 28%, no sharp cut-off; inactive = mostly below about 43%; also: 0% is about no effect
# NS1 inh: influenza NS1 inhibition; Potency, µM (series often up to 46.1 µM), for inactives: at the highest dose activity, positive = more growth; 270,000 compounds, 0.4% hits; calls by dose curve; also: potency is read from the fitted curve at half-maximal effect; actives are rising curves; nearly all actives have a fitted effect of over 50% in size
#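 Read-out: OD600 growth recovery of NS1-expressing budding yeast. Cells grown overnight at 30C in -URA glucose medium, washed, resuspended and diluted 1:100 in 2% galactose assay medium, pH 6.0. Same strain lacking NS1 served as positive control.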
# Numbers without * were called inactive; i = inactive; u = inconclusive; x = no result given; + = active, no number; [ ] = dose if it differs, or a comment. The list is not random: actives were taken first. Their share in the collection is about 21%. Unless noted, calls follow the shape of the dose curve; as a rule, active = well fitted curve in the direction sought with a large enough effect; inconclusive = small, poorly fitted or top-dose-only effect, or another doubt; inactive = no such curve, though single readings can be large; an effect the other way counts as inactive or inconclusive.
SMILES,Giardia FBPA inh,Pf growth 48h,Pf growth 96h,Cycloheximide cs,Shiga inhibitor,NS1 inh
CC[N+](CC)(CC)CCCOC(=O)C(O)(c1ccccc1)C1CCCCC1 (stereo unspecified),2.5%,2.94µM*,x,-4.5,-23.2,0.9%
Oc1ccc(/C=N/N=C/c2ccc(O)c(O)c2)cc1O,u,u,u,22.6*,21.0*,14.8%
CC(=O)c1ccc(OCc2cc(C(=O)N(C)CCN3CCOCC3)no2)cc1,x,u,3.5%,15.5,25.2,-7.3%
Cc1cccc(-n2nc([N+](=O)[O-])c(=NCc3cccnc3)n2O)c1,-7.2%,u,u,24.0,16.3,-18.4%
COC(=O)c1ccc(CSc2nnc(-c3c[nH]c4ccccc34)n2-c2ccccc2)cc1,0.4%,u,-101.4%,18.3*,+,-40.7%
Cc1ccc(C(=O)Nc2ccc3c(c2)OCO3)cc1Cl,x,227.7%,u,50.5*,168.0*,-18.6%
COc1ccc(N(CC(=O)N/N=C/c2ccccc2F)S(=O)(=O)c2ccccc2)cc1,-0.8%,-30.1%[0.00184 µM],u,-3.0,-6.1,6.8%
Cc1ccc(N(Cc2cc(=O)[nH]c3ccccc23)C(=O)C(C)C)c(C)c1,2.4%,u,-18.7%,-6.0,-6.7,10.7%
O=C(O)CC/C(=N\NC(=O)c1ccccc1)c1cccs1,-3.7%,26.3%,11.9%,49.3*,109.1*,x
Cc1ccc(C(=O)ONc2ccc(N=O)cc2)cc1,-7.2%,98.2%,42.2%,46.0*,84.9*,2.4%
CC1=C(C(=O)Nc2ccccc2)C(c2ccco2)C(C#N)=C(SCC(=O)OC(C)C)N1 (stereo unspecified),-2.9%,2.33µM*,7.38µM*,-1.7,8.6,9.6%
CCCCC(=O)Nc1ccc(C(=O)OC2CCCCC2)cc1,-2.3%,10.4µM*,x,31.9,51.7,-68.2%
COc1cccc(NC(=O)/C=C/c2ccc(S(=O)(=O)N3CCOCC3)cc2)c1,x,u,10.4µM*,x,x,x
Cc1ccc(C2=NNC(=Nc3ccc(F)cc3)SC2)cc1,0.1%,u,u,25.8*,84.1*,x
O=C(Cn1cnc2scc(-c3ccccc3)c2c1=O)NCc1ccco1,-1.0%,-17.3%,96.5%,6.6,-6.3,-0.5%
CCNc1ncc2ncc(=O)n(Cc3cccs3)c2n1,0.9%,x,x,x,x,x
COC(=O)C1=C(C)NC(C)=C(C(=O)OCCSc2ccccc2)C1C (stereo unspecified),-10.6%,x,x,13.4*,23.1*,x
CCCCC(C#N)(Cn1cncn1)c1ccc(Cl)cc1 (stereo unspecified),0.9%,x,x,-2.3,-15.3,x
COC(=O)[C@H]1C[C@@H]1[C@H](N)c1ccccc1,-25.1%,0.0%,0.0%,-2.5,-2.9,1.9%
CSc1ncccc1C(=O)N1CCCC(C(=O)c2cc(F)ccc2F)C1 (stereo unspecified),2.5%,-11.0%,9.28µM*,-1.9,-5.1,2.9%
Cc1cccc(Nc2nnc(SCC(=O)c3c(N)n(C4CC4)c(=O)[nH]c3=O)s2)c1,x,-17.6%,6.57µM*,x,x,x
Cc1cc(C)c(S(=O)(=O)Nc2cccc3cccnc23)c(C)c1,-3.0%,x,x,10.4,27.4,x
Cc1cccc(NC(=O)[C@@H]2CCCN2C(=O)OC(C)(C)C)c1,x,37.3%,16.6%,-1.1,-0.9,1.3%
CN(C)C(=O)c1ccc(NC(=O)CC2SC(N3CCCC3)=NC2=O)cc1 (stereo unspecified),x,22.5%,30.2%,x,x,x
CCOC(=O)CCN(SN(C)C(=O)Oc1cccc2c1OC(C)(C)C2)C(C)C,-4.5%,x,x,-2.0,16.4,x
SMILES,Giardia FBPA inh,Pf growth 48h,Pf growth 96h,Cycloheximide cs,Shiga inhibitor,NS1 inh
Cc1ccccc1NC(=S)N(CCCN1CCC(C)CC1)Cc1ccco1,2.2%,-25.6%,13.1µM*,-1.3,-4.1,-8.7%
COc1ccc(/C=C/C(=O)O)cc1S(=O)(=O)N1CCCC1,10.1%,0.0%,5.86µM*,-3.0,-3.0,2.9%
N#Cc1ccc(CSc2ccc(S(=O)(=O)N3CCCC3)cn2)cc1,x,-21.8%,-28.6%,x,x,x
CCCCN(C)C(=S)Nc1ccc2nc(N3CCN(CC)CC3)cc(C)c2c1,-12.8%,u,u,12.6,82.3*,-1.6%
COC(=O)C1=C(c2ccc(F)cc2OCc2ccccc2)C[C@@H]2CC[C@H]1N2C(=O)N1CCCC1,x,9.28µM*,u,x,x,x
O=c1cnc2cnc(Oc3ccccc3)nc2n1C1CC1,-4.5%,x,x,x,x,x
Cc1ccc(S(=O)(=O)N2CCN(C)CC2)c2nsnc12,-1.3%,18.8%,6.2%,-4.1,-5.4,0.9%
CCOC(=O)N1CCN(S(=O)(=O)c2ccc(C(=O)Nc3sc4c(c3C(N)=O)CC(C)(C)NC4(C)C)cc2)CC1,-29.1%,11.7µM*,u,-5.0,20.4,-3.6%
CCc1ccc(NC(=O)CCNC(=O)N2C[C@H]3C[C@@H](C2)c2cccc(=O)n2C3)cc1,3.1%,9.8%,3.5%,27.2*,30.6*,-6.2%
COc1ccc(Br)cc1S(=O)(=O)N1CCCC1,0.5%,-22.6%,u,30.0*,53.6*,-2.9%
O=C1c2cccc(O)c2C(=O)c2c(O)cccc21,-18.4%,43.0%,38.3%,-0.2,-5.7,-13.1%
COc1cc(Br)cc(/C=C/c2ccc3cccc(O)c3n2)c1OC,16.7%,u,-6.1%,-2.7,-2.1,8.2%
Cc1cccc(N(C(=O)c2csnn2)C(C(=O)NC2CCCCC2)c2ccncc2)c1 (stereo unspecified),-14.3%,-4.2%,11.5%,-1.5,-3.4,-6.2%
COc1ccc(-c2nc(CS(=O)CC(=O)NC3CCCC(C)C3C)c(C)o2)cc1OC (stereo unspecified),-10.0%,-13.6%,11.7µM*,-9.8,-11.7,0.3%
NC(=O)C1CCN(c2nc(-c3cccc4ccccc34)cs2)CC1,x,u,-5.3%,x,x,x
CCOC(=O)C1(Cc2ccc(OC)cc2)CCN(C(=O)Cn2cnnn2)CC1,4.8%,2.5%,1.85µM*,9.5,22.2,-4.7%
COCCNC(=O)CN(C(=O)Cn1nnc2ccccc21)c1cc(C)cc(C)c1,-2.5%,22.6%,3.5%,-1.7,-9.1,3.9%
CS(=O)(=O)N1CCc2ccc(NC(=O)C3CCCO3)cc2C1 (stereo unspecified),x,15.1%,u,10.0,-11.5,0.4%
Cc1ccc(S(=O)(=O)N2CCN(c3nc4ccccc4nc3-n3nc(C)cc3C)CC2)cc1,-5.2%,10.4µM*,17.0%,8.1,-22.5,-67.9%
Cc1cccc(C)c1NC(=O)C(=O)NCCc1c[nH]c2ccccc12,-4.7%,5.22µM*,u,-1.7,-6.4,x
O=C(C1CCC(=O)N(C2CCCC2)C1)N1CCN(Cc2cccc(F)c2)CC1 (stereo unspecified),3.3%,-9.1%,u,15.4,24.4,17.0%
